# Assay results as given in the supplement of paper PMC12494721.
# Structures can show the parent of a compound that is named as a salt.
# Tests used:
# Conditions in all cases: incubation time: 27 h, anaerobic, 37 °C;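 for the amine columns active = adjusted P below 0.05 in both replicates with a change the same way and a mean fold change under 0.8 or over 1.25; inactive = the rest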
# [1] = test system: Clostridium sporogenes DSM 1664; assay: growth (OD595) fold change vs plate DMSO controls (fold change (ratio)); higher = more growth
# Outline: (§1)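 Growth is the fold change relative to the median of plate DMSO controls. Readings came from anaerobic mGAM cultures in 96-well plates grown for 27 h at 37 °C and read at 595 nm. They were blank-subtracted, corrected for compound background with 20 µM compound solutions in water, and converted to OD with a calibration factor of 5. Values are means of 2 biological replicates, and fold changes above 1.5 were set to NA.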
# Escherichia coli IAI1 [2] = assay: as above
# Outline: as §1
# [3] = test system: Klebsiella aerogenes DSM 30053; assay: as above
# Outline: as §1
# [4] = test system: Ruminococcus gnavus DSM 108212; assay: as above
# Outline: as §1
# [5] = test system: Klebsiella aerogenes DSM 30053; assay: fold change of Histamine concentration vs plate DMSO controls (fold change (ratio)); higher = more amine produced, active = hit call of the paper (significant change in both replicates, either direction)
# Outline: (§2)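 Amine values are fold changes relative to DMSO-only wells on the same plate. They derive from 27 h, 37 °C anaerobic mGAM cultures of four gut bacterial strains in 80 µL wells, dosed at 20 µM final, or 50 µM final for sweeteners. Extraction of the whole culture, LC–triple-quadrupole MS in dynamic MRM mode, external calibration curves and within-batch drift correction were used, with 2 biological replicates averaged.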
# [6] = test system: Clostridium sporogenes DSM 1664; assay: fold change of Tryptamine concentration vs plate DMSO controls (fold change (ratio)); higher = more amine produced, active = hit call of the paper (significant change in both replicates, either direction)
# Outline: as §2
# [7] = test system: Ruminococcus gnavus DSM 108212; assay: as above
# Outline: as §2
# Escherichia coli IAI1 [8] = assay: fold change of Putrescine concentration vs plate DMSO controls (fold change (ratio)); higher = more amine produced, active = hit call of the paper (significant change in both replicates, either direction)
# Outline: as §2
# [9] = test system: Klebsiella aerogenes DSM 30053; assay: as above
# Outline: as §2
# Escherichia coli IAI1 [10] = assay: fold change of Cadaverine concentration vs plate DMSO controls (fold change (ratio)); higher = more amine produced, active = hit call of the paper (significant change in both replicates, either direction)
# Outline: as §2
# [11] = test system: Klebsiella aerogenes DSM 30053; assay: as above
# Outline: as §2
# [12] = test system: Ruminococcus gnavus DSM 108212; assay: fold change of 2-Phenylethylamine concentration vs plate DMSO controls (fold change (ratio)); higher = more amine produced, active = hit call of the paper (significant change in both replicates, either direction)
# Outline: as §2
smiles,measurement,setting,value
CC(=O)N(CC(C)C(=O)O)c1c(I)cc(I)c(N)c1I (centres undefined) [Iocetamic acid] (20 µM),growth,[1],0.863
same,growth,Escherichia coli IAI1 [2],1.01
same,growth,[3],0.986
same,growth,[4],0.975
same,fold change of Histamine concentration,[5],1.04 (inactive)
same,fold change of Tryptamine concentration,[6],1.05 (inactive)
same,fold change of Tryptamine concentration,[7],0.971 (inactive)
same,fold change of Putrescine concentration,Escherichia coli IAI1 [8],1.09 (inactive)
same,fold change of Putrescine concentration,[9],1 (inactive)
same,fold change of Cadaverine concentration,Escherichia coli IAI1 [10],0.988 (inactive)
same,fold change of Cadaverine concentration,[11],0.987 (inactive)
same,fold change of 2-Phenylethylamine concentration,[12],0.924 (inactive)
CCOC(=O)[C@H](CCc1ccccc1)N[C@@H](C)C(=O)N1C(=O)N(C)C[C@H]1C(=O)O [Imidapril hydrochloride] (20 µM),growth,[1],1.19
same,growth,Escherichia coli IAI1 [2],1.05
same,growth,[3],1.05
same,growth,[4],1.2
same,fold change of Histamine concentration,[5],0.963 (inactive)
same,fold change of Tryptamine concentration,[6],0.931 (inactive)
same,fold change of Tryptamine concentration,[7],1.03 (inactive)
same,fold change of Putrescine concentration,Escherichia coli IAI1 [8],1.05 (inactive)
same,fold change of Putrescine concentration,[9],0.997 (inactive)
same,fold change of Cadaverine concentration,Escherichia coli IAI1 [10],1.01 (inactive)
same,fold change of Cadaverine concentration,[11],0.989 (inactive)
same,fold change of 2-Phenylethylamine concentration,[12],1.05 (inactive)
CC(=O)Oc1cc(C(C)C)c(OCCN(C)C)cc1C [Moxisylyte hydrochoride] (20 µM),growth,[1],1.11
same,growth,Escherichia coli IAI1 [2],1.04
same,growth,[3],1.03
same,growth,[4],1.22
same,fold change of Histamine concentration,[5],0.989 (inactive)
same,fold change of Tryptamine concentration,[6],0.957 (inactive)
same,fold change of Tryptamine concentration,[7],1.04 (inactive)
same,fold change of Putrescine concentration,Escherichia coli IAI1 [8],0.997 (inactive)
same,fold change of Putrescine concentration,[9],1.03 (inactive)
same,fold change of Cadaverine concentration,Escherichia coli IAI1 [10],0.986 (inactive)
same,fold change of Cadaverine concentration,[11],1 (inactive)
same,fold change of 2-Phenylethylamine concentration,[12],0.982 (inactive)
CC[N+](C)(CC)CCOC(=O)C1c2ccccc2Oc2ccccc21 [Methantheline bromide] (20 µM),growth,[1],0.956
same,growth,Escherichia coli IAI1 [2],1.01
same,growth,[3],0.979
same,growth,[4],0.897
same,fold change of Histamine concentration,[5],1.05 (inactive)
same,fold change of Tryptamine concentration,[6],0.999 (inactive)
same,fold change of Tryptamine concentration,[7],1.01 (inactive)
same,fold change of Putrescine concentration,Escherichia coli IAI1 [8],1.04 (inactive)
same,fold change of Putrescine concentration,[9],1.01 (inactive)
same,fold change of Cadaverine concentration,Escherichia coli IAI1 [10],1.02 (inactive)
same,fold change of Cadaverine concentration,[11],0.984 (inactive)
same,fold change of 2-Phenylethylamine concentration,[12],1.05 (inactive)
CNC[C@H](O)[C@@H](O)[C@H](O)[C@H](O)CO [Meglumine] (20 µM),growth,[1],0.956
same,growth,Escherichia coli IAI1 [2],1.07
same,growth,[3],1.05
same,growth,[4],0.994
same,fold change of Histamine concentration,[5],0.883 (inactive)
same,fold change of Tryptamine concentration,[6],1.04 (inactive)
same,fold change of Tryptamine concentration,[7],1.02 (inactive)
same,fold change of Putrescine concentration,Escherichia coli IAI1 [8],1.25 (inactive)
same,fold change of Putrescine concentration,[9],0.979 (inactive)
same,fold change of Cadaverine concentration,Escherichia coli IAI1 [10],0.99 (inactive)
same,fold change of Cadaverine concentration,[11],1.06 (inactive)
same,fold change of 2-Phenylethylamine concentration,[12],0.998 (inactive)
O=C1CN(/N=C/c2ccc(-c3ccc([N+](=O)[O-])cc3)o2)C(=O)N1 [Dantrolene sodium salt] (20 µM),growth,[1],1.04
same,growth,Escherichia coli IAI1 [2],0.986
same,growth,[3],0.993
same,growth,[4],0.79
same,fold change of Histamine concentration,[5],0.984 (inactive)
same,fold change of Tryptamine concentration,[6],0.968 (inactive)
same,fold change of Tryptamine concentration,[7],1.01 (inactive)
same,fold change of Putrescine concentration,Escherichia coli IAI1 [8],0.991 (inactive)
same,fold change of Putrescine concentration,[9],0.979 (inactive)
same,fold change of Cadaverine concentration,Escherichia coli IAI1 [10],1.06 (inactive)
same,fold change of Cadaverine concentration,[11],0.99 (inactive)
same,fold change of 2-Phenylethylamine concentration,[12],0.939 (inactive)
CC(CCc1ccc(O)cc1)NCCc1ccc(O)c(O)c1 (centres undefined) [Dobutamine hydrochloride] (20 µM),growth,[1],1.01
same,growth,Escherichia coli IAI1 [2],0.997
same,growth,[3],0.99
same,growth,[4],0.938
same,fold change of Histamine concentration,[5],1.12 (inactive)
same,fold change of Tryptamine concentration,[6],1 (inactive)
same,fold change of Tryptamine concentration,[7],1.02 (inactive)
same,fold change of Putrescine concentration,Escherichia coli IAI1 [8],0.998 (inactive)
same,fold change of Putrescine concentration,[9],1.01 (inactive)
same,fold change of Cadaverine concentration,Escherichia coli IAI1 [10],0.971 (inactive)
same,fold change of Cadaverine concentration,[11],0.973 (inactive)
same,fold change of 2-Phenylethylamine concentration,[12],1.04 (inactive)
C=CCOc1ccc(CC(=O)O)cc1Cl [Alclofenac] (20 µM),growth,[1],0.943
same,growth,Escherichia coli IAI1 [2],1.06
same,growth,[3],0.98
same,growth,[4],1
same,fold change of Histamine concentration,[5],0.998 (inactive)
same,fold change of Tryptamine concentration,[6],1.05 (inactive)
same,fold change of Tryptamine concentration,[7],1.05 (inactive)
same,fold change of Putrescine concentration,Escherichia coli IAI1 [8],1.02 (inactive)
same,fold change of Putrescine concentration,[9],0.974 (inactive)
same,fold change of Cadaverine concentration,Escherichia coli IAI1 [10],0.97 (inactive)
same,fold change of Cadaverine concentration,[11],0.991 (inactive)
same,fold change of 2-Phenylethylamine concentration,[12],1.09 (inactive)
CN[C@H]1CC[C@@H](c2ccc(Cl)c(Cl)c2)c2ccccc21 [Sertraline] (20 µM),growth,[1],1.13
same,growth,Escherichia coli IAI1 [2],1.01
same,growth,[3],1.02
same,growth,[4],0.975
same,fold change of Histamine concentration,[5],0.995 (inactive)
same,fold change of Tryptamine concentration,[6],1.01 (inactive)
same,fold change of Tryptamine concentration,[7],0.902 (inactive)
same,fold change of Putrescine concentration,Escherichia coli IAI1 [8],1.03 (inactive)
same,fold change of Putrescine concentration,[9],1 (inactive)
same,fold change of Cadaverine concentration,Escherichia coli IAI1 [10],1.1 (inactive)
same,fold change of Cadaverine concentration,[11],0.996 (inactive)
same,fold change of 2-Phenylethylamine concentration,[12],1.02 (inactive)
COc1ccccc1O [Guaiacol] (20 µM),growth,[1],0.997
same,growth,Escherichia coli IAI1 [2],1
same,growth,[3],1
same,growth,[4],1.02
same,fold change of Histamine concentration,[5],0.966 (inactive)
same,fold change of Tryptamine concentration,[6],1.03 (inactive)
same,fold change of Tryptamine concentration,[7],1.05 (inactive)
same,fold change of Putrescine concentration,Escherichia coli IAI1 [8],0.994 (inactive)
same,fold change of Putrescine concentration,[9],0.999 (inactive)
same,fold change of Cadaverine concentration,Escherichia coli IAI1 [10],1.02 (inactive)
same,fold change of Cadaverine concentration,[11],0.988 (inactive)
same,fold change of 2-Phenylethylamine concentration,[12],1.06 (inactive)
CN(C)CCC(c1ccccc1)c1ccccn1 (centres undefined) [Pheniramine maleate] (20 µM),growth,[1],1.03
same,growth,Escherichia coli IAI1 [2],0.982
same,growth,[3],0.985
same,growth,[4],0.784
same,fold change of Histamine concentration,[5],1.02 (inactive)
same,fold change of Tryptamine concentration,[6],0.954 (inactive)
same,fold change of Tryptamine concentration,[7],0.877 (inactive)
same,fold change of Putrescine concentration,Escherichia coli IAI1 [8],0.896 (inactive)
same,fold change of Putrescine concentration,[9],1.01 (inactive)
same,fold change of Cadaverine concentration,Escherichia coli IAI1 [10],1.27 (active)
same,fold change of Cadaverine concentration,[11],0.986 (inactive)
same,fold change of 2-Phenylethylamine concentration,[12],0.798 (inactive)
Cc1cccc(N(C)C(=S)Oc2ccc3ccccc3c2)c1 [Tolnaftate] (20 µM),growth,[1],1.02
same,growth,Escherichia coli IAI1 [2],0.997
same,growth,[3],0.984
same,growth,[4],0.839
same,fold change of Histamine concentration,[5],0.984 (inactive)
same,fold change of Tryptamine concentration,[6],1.04 (inactive)
same,fold change of Tryptamine concentration,[7],1.06 (inactive)
same,fold change of Putrescine concentration,Escherichia coli IAI1 [8],1.04 (inactive)
same,fold change of Putrescine concentration,[9],1.01 (inactive)
same,fold change of Cadaverine concentration,Escherichia coli IAI1 [10],1 (inactive)
same,fold change of Cadaverine concentration,[11],1 (inactive)
same,fold change of 2-Phenylethylamine concentration,[12],1.04 (inactive)
